High-throughput results from PubChem.
This is a sample that favours compounds with a hit; in the whole collection about 6.6% have one here.
FBA Mtb inh: Mtb FBA enzyme inhibitors, primary screen, biochemical, fluorescence, strain H37Rv | Fructose-bisphosphate aldolase (Mycobacterium tuberculosis (strain ATCC 25618 / H37Rv)), … | purified M. tuberculosis FBA, fluorescence read-out | inhibition, % at 1 µM | AID 588726, 2011 | 360,000 tested, 2.3% active; in the data active means inhibition above about 27%;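 further: 0% = vehicle and 100% = reference inhibitor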
BoNT-A LC inh2: BoNT/A light chain protease inhibitors, primary screen, biochemical, flow cytometry, MLPCN library; Botulinum neurotoxin type A light chain protease (Clostridium botulinum A str. ATCC 3502); multiplex microsphere protease substrate cleavage; inhibition, % at 10 µM; 360,000 tested, 0.17% active; further: plate controls were buffer without enzyme for full effect and enzyme alone for no effect
Anthrax LF prot: Bacillus anthracis LF protease inhibitors, primary screen, biochemical, multiplex microsphere, MLPCN library; Lethal factor (Bacillus anthracis), P15917; multiplex microsphere protease cleavage assay; inhibition, % at 10 µM; 360,000 tested, 0.12% active; further: plate controls were buffer without enzyme for full effect and enzyme alone for no effect
GDH-TPI inh: GDH-TPI coupling enzyme inhibitors, primary screen, artefact control for M. tuberculosis FBA inhibitor project, biochemical, absorbance, full deck. GDH-TPI coupled enzyme counterscreen, NADH absorbance. inhibition, % at 4.8 µM. 360,000 tested, 1.2% active. AID 588335, 2011; in the data active means inhibition above about 30%;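 further: 0% = DMSO wells and 100% = wells lacking the enzyme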
BoNT F protease: BoNT/F light chain protease inhibitors, primary screen, biochemical, flow cytometry, MLPCN library. 360,000 tested, 0.22% active. inhibition, % at 10 µM. Botulinum neurotoxin type F light chain protease (Clostridium botulinum). AID 588497, 2011. Multiplex microsphere protease cleavage assay; in the data active means inhibition above about 35%, passing the limit was not always enough; inconclusive means no clear call, values can overlap the other calls; further: plate controls were buffer without enzyme for full effect and enzyme alone for no effect
Bead autofluor: counter-screen for toxin protease inhibitors: compound fluorescence; 360,000 tested, 3.1% active; AID 624483; compound autofluorescence counterscreen, microsphere flow cytometry; active compounds read high; fluorescence intensity (concentration not given with the values); in the data active means fluorescence intensity above about 16000; inconclusive means no clear call, values can overlap the other calls
An asterisk follows results filed as active; ? = inconclusive; . = no result shown; + = active, no number. Unless noted, no stated cut-off is given here; in the data, active means inhibition above about 30%; inconclusive means no clear call, values can overlap the other calls; inactive means below that.

SMILES	FBA Mtb inh	BoNT-A LC inh2	Anthrax LF prot	GDH-TPI inh	BoNT F protease	Bead autofluor
CCOC(=O)c1cc(C(=O)Nc2ccc(C)c(F)c2)nn1C	-3	-3	-2	-5	-6	21479*
Cc1cc2cc(CNC(=O)NC3CCCCC3)ccc2n1C	-1	23	-107	10	-132	2076
O=C1c2cccc3c(N4CCCCC4)ccc(c23)C(=O)N1c1cccc(O)c1	-5	5	-2	-1	1	5354
COc1ccccc1N1CCNC(C)C1=O (configuration not stated)	1	1	-10	0	9	3254
O=C(CCc1ccc(O)cc1)c1c(O)cc(O)cc1O[C@@H]1O[C@H](CO)[C@@H](O)[C@H](O)[C@H]1O	2	0	-12	33*	-4	4468
Cc1cnc(NC(=O)c2sc(Nc3ccccc3)nc2N)o1	-1	.	.	31*	.	.
O=C(Nc1ccc2c(c1)C(=O)NC2=O)c1cccc(Cl)c1	13	-1	-1	10	-2	5774
Cc1cc(C)n2nc(C)c(-c3ccccc3)c2n1	2	0	4	3	0	4368
Cn1c2ccsc2c2ncn(Cc3ccccc3F)c(=O)c21	+	0	0	7	-3	3849
Cn1c(=O)c(=O)n(C)c2cc(S(=O)(=O)N3CCC(N4CCCCC4)CC3)ccc21	4	0	-13	8	3	9247
COc1cccc(C(=O)CN(C(=O)c2ccc(Cl)cc2Cl)N2C(=O)c3ccccc3C2=O)c1	1	0	0	1	-1	11206
COc1cc(/C=C2\C(=O)ON=C2c2ccccc2)cc(Cl)c1O	-3	0	-6	7	-4	4869
COc1ccc(N2CCN(C(=O)CSc3nnc(C4CC4)n3C3CC3)CC2)cc1	3	0	-6	-1	0	2867
Cc1cc(=O)oc2cc(OCC(=O)N3CCN(c4ccc(F)cc4)CC3)ccc12	6	0	0	21	3	5913
CC1(C)CC(=O)C(C=NCCN2CCN(C(=O)Cc3ccc(F)cc3)CC2)=C(O)C1	3	-1	3	-8	0	19988*
CCCc1c(O)nc(SCCN(CC)CC)n(C(=O)c2ccccc2)c1=O	-5	-3	0	13	-5	23987*
CCCN(CCC)C(=O)C(CCC(=O)O)NC(=O)c1ccccc1 (configuration not stated)	-1	0	-6	-13	-4	5518
CCC(=O)N1CCc2cc(S(=O)(=O)NCCC(=O)N3CCN(c4cccc(C)c4)C(C)C3)ccc21 (configuration not stated)	0	0	-1	-8	-6	5254
Cn1cnnc1Sc1ccc(/C=C/C(=O)c2ccc(O)cc2)cc1[N+](=O)[O-]	-3	0	-2	37*	-2	1919
COc1cccc(/C=N/NC(=O)c2cc3c(OC)cccc3[nH]2)c1O	-5	1	-4	12	1	2193
CC(=NCCCn1ccnc1)c1c(O)n(Cc2ccccc2)c(=O)[nH]c1=O	-7	4	-13	-1	3	20727*
CC(=O)N1CCc2cc(S(=O)(=O)NC(C)c3ccccc3)ccc21 (configuration not stated)	4	0	2	9	2	5558
Cc1nc(CC(=O)c2ccc(O)c(C)c2O)cs1	-1	1	-6	59*	1	4288
O=C(N/C(=C/c1ccc(F)cc1)C(=O)N1CCOCC1)c1ccco1	0	0	-1	5	0	3550
Cc1ccc(NC(=O)c2nnn(CC(=O)Nc3ccccc3)c2N)cc1C	0	0	-5	5	-13	4835
Cc1c(C)c2ccc(OCC(=O)Nc3cccnc3)cc2oc1=O	22	-1	-1	19	-2	6176
CS(=O)(=O)N(CC(=O)NCCSC1CCCCC1)c1ccc2c(c1)OCO2	-2	0	1	12	3	2114
O=C(NCc1ccc2c(c1)OCO2)c1ccc(COc2cc(Cl)ccc2Cl)o1	1	10	1	-7	18	18111*
OC(c1ccc(Cl)c(Cl)c1)c1ncc(-c2ccccc2Cl)[nH]1 (configuration not stated)	0	0	-10	12	2	2922
